An excerpt weighted towards active compounds, which were near 19% of everything screened.
HT1080-NT tox – qHTS for induction of synthetic lethality in tumor cells producing 2HG: qHTS for the HT-1080-NT fibrosarcoma cell line; HT-1080-NT fibrosarcoma viability, CellTiter-Glo ATP luminescence, 48 h; Potency, µM (top dose mostly 46.1 µM), inactives show at the top dose activity, negative = less viability, usual class: cytotoxic; 360,000 compounds, 1.6% hits; AID 686970, 2013;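 further: NT is the 2HG producing partner of a matched IDH1 knockdown line; potency means the concentration at half of the fitted maximal effect; 0% = DMSO-treated cells and -100% = media-only wells without cells; nearly all actives have a fitted effect of over 55% in size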
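Compounds were tested in concentration-response format on HT-1080-NT cells for 48 hours at 37 degrees C. Cell viability came from CellTiter-Glo luminescence; curves were classified by r2, response magnitude and activity.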
IL-1B inflam inh – qHTS for Inhibitors of Inflammasome Signaling: IL-1-beta AlphaLISA Primary Screen; THP-1 LPS/ATP IL-1B secretion, AlphaLISA, 16 h; hits give low values; activity change, % at 57.5 µM; 360,000 compounds, 4.7% hits; in the data active means activity change below about -50%; inconclusive means mostly about -30% to -49%
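THP-1 cells pretreated 1 hr with compounds (up to 57.5 uM final), then stimulated with LPS (250 ng/mL final) plus ATP (1.25 mM final); secreted IL-1B measured by AlphaLISA after 16 hr, decreased signal indicating inhibition.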
DT40 TDP1 CPT – qHTS for Inhibitors of human tyrosyl-DNA phosphodiesterase 1 (TDP1): qHTS in cells in presence of CPT; chicken DT40 Tdp1-/-;hTDP1 cells + 20 nM CPT, ATP luminescence, 48 h; Potency, µM (top dose mostly 46.2 µM), for inactives: at the highest dose activity change, negative = growth inhibition, hits mostly inhibitors; 420,000 compounds, 12% hits; AID 686979, 2013; further: potency means the concentration at half of the fitted maximal effect; nearly all actives have a fitted effect of over 55% in size
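Cell growth measured by CellTiter-Glo luminescence after a minimum 48 h, 37 C compound exposure with 20 nM CPT in Tdp1-knockout DT40 cells stably expressing hTDP1, seeded 400/well; qHTS titration format.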
HT1080 IDH1KD tx – qHTS for induction of synthetic lethality in tumor cells producing 2HG: qHTS for the HT-1080-IDH1KD cell line. HT-1080 IDH1 knockdown viability, ATP luminescence, 48 h. Potency, µM (doses to about 46.1 µM), for the others: at the highest dose activity, negative = toxicity, hits mostly cytotoxic. 360,000 compounds, 2% hits. AID 686971, 2013;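 further: potency means the concentration at half of the fitted maximal effect; 0% = DMSO wells and -100% = cell-free medium wells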
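Cytotoxicity counter-line: IDH1KD HT-1080, 48 h, CellTiter-Glo. Curves classed by r2, magnitude and activity.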
TDP1 cell noCPT – qHTS for Inhibitors of human tyrosyl-DNA phosphodiesterase 1 (TDP1): qHTS in cells in absence of CPT; DT40 Tdp1-/- hTDP1 cells, no CPT, ATP luminescence, 48 h; Potency, µM (highest dose often 46.2 µM), without a hit: at the highest dose activity change, negative = growth inhibition, usual class: inhibitors; 420,000 compounds, 15% hits; further: potency means the concentration at half of the fitted maximal effect; nearly all actives have a fitted effect of over 55% in size
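Compound effects on proliferation are scored in DT40 Tdp1-/-;hTDP1 cells in the absence of CPT. ATP levels (CellTiter-Glo luminescence) are recorded after a ≥48 hr, 37 °C incubation.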
Active calls of the source: *; u = inconclusive; x = no result given; ! = a repeat was not active. Unless noted, the call rests on the fitted dose curve; in most records, active means well fitted curve in the direction sought with a large enough effect; inconclusive means small, poorly fitted or top-dose-only effect, or another doubt; inactive means no such curve, though single readings can be large; an effect the other way counts as inactive or inconclusive. Unless noted, on the % scale 0 is the no-effect control and ±100 the full control effect.

SMILES | HT1080-NT tox | IL-1B inflam inh | DT40 TDP1 CPT | HT1080 IDH1KD tx | TDP1 cell noCPT
CCc1cccc(C)c1NC(=O)CSc1nnc(CCCOc2ccc(Cl)cc2Cl)n1C | -22.4% | 5.7 | 23.1µM* | u | 14.6µM*
Cc1c(C(=O)O)sc2nc3n(c(=O)c12)CCC3 | 13.1% | -3.1 | -28.3% | 21.6% | u
Cc1ccc(/C=C2/CNC/C(=C/c3ccc(C)cc3)C2=O)cc1 | 14.6µM* | -106.3* | 7.31µM* | 23.1µM* | 13µM*
Cc1cc(SCC(=O)NCc2ccc(Cl)cc2)nc(=O)[nH]1 | x | x | -2.5% | x | -13.1%
O=C(NCCc1nc2ccccc2n1CCOc1ccccc1)C1CCCCC1 | x | x | u | x | -16.3%
Cc1cc(C(=O)CCl)c(C)n1-c1ccon1 | -28.0% | -95.0* | 2.31µM* | 20.6µM* | 2.91µM*
COc1ccc(/C=C2\SC(=S)N(CCC(=O)NC3CCCC3)C2=O)cc1OC | 16.4% | -10.0 | u | -0.3% | 16.4µM*
Oc1cc2cc(-c3csc(-c4ccc(F)cc4)n3)ccc2[nH]1 | x | x | 1.12µM* | x | 2.82µM*
Cc1cc(C)cc(NC(=O)CS(=O)(=O)c2cccc3nsnc23)c1 | -0.7% | -8.3 | -6.2% | -0.6% | -16.7%
O=C(NN1C(=O)/C(=C\c2cccnc2)SC1=S)c1ccco1 | 4.4% | 20.4 | -28.7% | 2.2% | u
CNc1ccc(-c2cccc(C#N)c2)cn1 | u | -6.2 | 5.8% | 0.5% | 0.7%
Cc1ccc(-c2csc(=Nc3ccc(F)cc3)n2Cc2ccc3c(c2)OCO3)cc1C | x | x | 18.4µM* | x | 14.6µM*
CC[C@H]1OC(=O)[C@H](C)C(=O)[C@H](C)[C@@H](O[C@@H]2O[C@H](C)C[C@H](N(C)C)[C@H]2O)[C@](C)(OC)C[C@@H](C)C(=O)[C@H](C)[C@H]2N(CCCCn3cnc(-c4cccnc4)c3)C(=O)O[C@]12C | x | x | 2.37µM*! | x | 2.11µM*
Cc1ccc(Cn2cc(CN3CC(N4CCN(CCN(C)C)CC4)CS3(=O)=O)nn2)cc1 (configuration not stated) | 21.4% | 50.6 | -17.3% | 6.4% | -21.0%
CCN(CC)CCN(C(=O)/C=C/c1cccs1)c1nc2ccc(OC)cc2s1 | 1.3% | 11.2 | 2.5% | 0.5% | -0.3%
C/C(N)=C(/C#N)C(=O)CSc1nc(-c2ccccc2)c(-c2ccccc2)o1 | u | -14.5 | -29.5% | u | u
CCc1ccc(NC(=O)c2ccc(F)c(S(=O)(=O)N(CC)c3ccccc3)c2)cc1 | -24.0% | 18.5 | u | u | 8.2µM*
CCOc1ccc(NC(=O)CCC(=O)Oc2ccc(C)cc2)cc1 | -0.2% | 19.1 | -2.7% | 8.0% | 13.4%
Cc1cccc(NC(=O)CSc2nc3sc(C)cc3c(=O)n2C)c1 | -9.3% | -2.1 | u | -5.3% | 23.1µM*
Cc1ccc(C)c(OCCn2cc(/C=C(/C#N)C(=O)NCC3CCCO3)c3ccccc32)c1 (configuration not stated) | -8.0% | 0.0 | 16.4µM* | -12.1% | u
CNS(=O)(=O)c1cn(CC(=O)N2CCN(c3ccc(C(C)=O)cc3)CC2)cc1S(=O)(=O)NC | x | x | -24.6% | x | -26.4%
COc1ccc2c(c1OC)C(=O)N1c3ccccc3C(=O)N(c3ccc(F)cc3)C21 (configuration not stated) | 4.0% | -14.5 | u | 10.8% | 11.6µM*
O=C(CSc1nc2ncc(Br)cc2[nH]1)c1ccc([N+](=O)[O-])cc1 | -16.3% | 0.0 | 18.4µM* | -20.5% | u
Cc1ccc2c(c1)N(C(C)C(=O)NCc1ccc3c(c1)OCO3)C(=O)CO2 (configuration not stated) | -1.0% | 5.5 | -3.9% | 5.8% | 20.3%
Cn1c(NCc2ccccc2F)nc2cc(-c3ccsc3)sc2c1=O | u | 2.8 | u | -26.2% | 23.1µM*
